# Pf growth 48h: P. falciparum growth inhibition at 48 hours (one generation). Potency, µM (highest dose often 28.7 µM), inactives show top-dose activity change, negative = inhibition, usual class: inhibitors. AID 504832. hit rate 5.9% among 310,000. P. falciparum luciferase growth in erythrocytes, 48 h; note: potency is the fitted concentration of half-maximal effect
#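 Here the parasites carry a stable luciferase gene and grow inside erythrocytes in Albumax-based RPMI medium with compound for one erythrocytic cycle. Activity is scored as loss of luminescent signal.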
# Pf growth 96h: P. falciparum growth inhibition at 96 hours. Potency, µM (highest dose often 28.7 µM), without a hit: top-dose activity change, negative = inhibition, actives largely listed as inhibitors. hit rate 6.9% among 320,000. P. falciparum luciferase reporter growth, 96 h; note: potency is the fitted concentration of half-maximal effect
#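 Cell-based qHTS: luciferase-tagged P. falciparum in erythrocytes (2% hematocrit, 0.05% parasitemia final) incubated with compounds for 96 hours, 37 C, 5% CO2; luciferase detection reagent then added and luminescence measured.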
# LASV entry inh: blocks Lassa virus binding to or entry into cells; Lassa virus pseudotype entry inhibition, cell reporter; Potency, µM (series often up to 37.9 µM), for the others: at the top dose activity change, negative = inhibition, hits mostly inhibitors; hit rate 1.2% among 300,000; calls by dose curve; tested in HEK293 cells; note: potency is the fitted concentration of half-maximal effect; nearly all actives have a fitted effect of over 50% in size
# HCV inhibitor: blocks hepatitis C virus | Huh7.5.1 HCVcc-Cre infection, luciferase reporter, 44 h | Potency, µM (doses to about 41.8 µM), inactives show top-dose activity change, negative = inhibition, usual class: inhibitors | hit rate 3.4% among 340,000; note: potency is the fitted concentration of half-maximal effect
#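 Cells (1,000/well) were plated 4 h before compound, then infected with HCVcc-Cre virus (~0.5 moi). After 44 h further culture, infection was read as luciferase luminescence following a 15 min substrate incubation at room temperature.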
# HCMV antiviral: inhibitors of human cytomegalovirus. hit rate 4.5% among 410,000. activity change, negative = inhibition, % at 57.5 µM. HFF cells, HCMV-luciferase reporter, 72 h; hits give low values; in the data active = activity change below about -60%; inconclusive = no clear call, values can overlap the other calls; inactive = above about -39%
#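 Screen run at 2 compound doses on HFFs infected with reporter HCMV, MOI 1 PFU/cell. Luciferase activity from cell lysates at 72 h post infection gave inhibition relative to buffer-only and Salinomycin wells.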
# Marburg entry inh: inhibitors of Marburg virus binding or cell entry; Potency, µM (top dose mostly 37.8 µM), for inactives: top-dose activity change, negative = inhibition, hits mostly inhibitors; Marburg virus pseudotyped entry inhibition, cell reporter; hit rate 1.8% among 300,000; calls by dose curve; tested in HEK293 cells; note: potency is the fitted concentration of half-maximal effect
# Active calls of the source: *; ? = inconclusive; nt = no result given; [ ] = remark or other dose. An excerpt weighted towards active compounds, which were near 14% of everything screened. Unless noted, calls come from the whole dose curve; as a rule, active = well fitted inhibition curve with a large enough effect; inconclusive = small, poorly fitted or top-dose-only effect, or another doubt; inactive = no such curve, though single readings can be large or run the other way. % is set by controls: 0 for no effect and ±100 for the full control effect.
SMILES,Pf growth 48h,Pf growth 96h,LASV entry inh,HCV inhibitor,HCMV antiviral,Marburg entry inh
CCN(Cc1nc2cc(Cl)ccc2c(=O)[nH]1)C(=O)C1CC(=O)N(c2cccc3ccccc23)C1 (stereo unspecified),10µM*,?,nt,8%,3,nt
Clc1ccc2[nH]c3c(NCCN4CCOCC4)ncnc3c2c1,3.7µM*,30%,?,?,-10,-20%
CN(C)C(=O)COc1ccc2c3c(c(=O)oc2c1)CCCC3,19%,9.3µM*,nt,8%,45,nt
O=[N+]([O-])c1ccc(C(c2ccc([N+](=O)[O-])cc2)c2ccc([N+](=O)[O-])cc2)cc1,nt,nt,?,?,-26,?
COC(=O)c1ccc(NC(=O)C2CCN(C(=O)Nc3ccccc3)CC2)cc1,?,4.7µM*,nt,?,-19,nt
Cc1ccc(Cl)cc1N1CCN(C(=O)C2CCC(=O)N(C3CCCCCC3)C2)CC1 (stereo unspecified),12µM*,?,nt,?,-25,nt
C#CCOCCOCCOCCNc1nc(N2CCOCC2)nc(N2CCN(C(=O)[C@H](CCCCN)n3cc(CCCC)nn3)CC2)n1,nt,nt,nt,-2%[8.37 µM],-7,nt
O=C1NC(=O)C2(CCCc3ccc([N+](=O)[O-])cc32)N1 (stereo unspecified),nt,nt,nt,nt,-13,nt
CCC(C)[C@H](NC(=O)[C@H](Cc1ccccc1)n1c(=O)[nH]c2ccccc2c1=O)C(=O)NCC1CCC(C(=O)O)CC1 (stereo partly specified),-17%,13µM*,nt,18%,-6,nt
COc1cccc(NC(=O)Cn2cc(C(=O)c3ccco3)c3ccccc32)c1,nt,nt,9%[46.1 µM],nt,10,?
COc1cc(CCC(=O)Nc2ccc(S(=O)(=O)NC3=NCCCCC3)cc2)cc(OC)c1OC,-29%,10µM*,19%,-17%,69,?
CCC(=O)c1ccc2c(c1)N(CCCN1CCN(CCO)CC1)c1ccccc1S2,2.7µM*,4.8µM*,nt,nt,nt,nt
CCN1C(=O)NC(c2cccc(F)c2)C(C(=O)OC)=C1C (stereo unspecified),nt,nt,nt,nt,nt,19%[14.2 µM]
CCCCOC(=O)C1=C(C)Nc2ncnn2C1c1cc(OC)ccc1OC (stereo unspecified),8%,41%,2%,6%,39,4%
O=C1OC(C(Cl)(Cl)Cl)Nc2ccccc21 (stereo unspecified),nt,nt,nt,nt,-17,nt
Cc1ccc(C(=O)CSc2ncc3c(n2)-c2ccccc2N(Cc2ccc(Cl)cc2)S3(=O)=O)cc1,nt,nt,20%[46.1 µM],nt,10,nt
COc1cc2c(=O)n(Cc3ccccc3)c(=O)n(CC(=O)NCCc3ccccc3)c2cc1OC,-2%,?,?,?,41,15%
O=C(CCN1C(=O)/C(=C\c2ccccc2Cl)SC1=S)Nc1cccnc1,8%,?,15%,?,-15,18%
CCOc1ccc(-c2cc3c(=O)n(CC(=O)NCc4ccccc4)ccn3n2)cc1,nt,nt,3%[46.1 µM],nt,54,nt
Cc1nc(NC(=O)c2ccc(OCC(C)C)cc2)sc1Cc1ccc2c(c1)OCO2,?,?,nt,14µM*,?,nt
CCOC(=S)SSC(=S)OCC,-1%,-1%,nt,nt,nt,nt
CN(C)c1ccc(C(c2ccc(N(C)C)cc2)c2ccc([N+](=O)[O-])cc2)cc1,-56%,12µM*,-20%[46.1 µM],-16%,-16,?
Cc1nc(-c2ccc(S(=O)(=O)N3CCCN(CCc4ccccc4)CC3)s2)cs1,?,4.1µM*,?,?,?,?
Cc1cc2c(c(=O)n1CCN(C)C)C(c1ccc(Cl)cc1)C(C#N)=C(N)O2 (stereo unspecified),-22%,?,-1%,14%,-6,-12%
COc1cc(NC(=O)N2CCc3nc(NCc4cccc(Oc5ccccc5)c4)ncc3C2)cc(OC)c1OC,nt,nt,nt,nt,-92*,nt
SMILES,Pf growth 48h,Pf growth 96h,LASV entry inh,HCV inhibitor,HCMV antiviral,Marburg entry inh
CCCOc1ccc(C(=O)C(CN2CCCC2)c2ccccc2)cc1 (stereo unspecified),10µM*,?,?,?,-82*,?
COc1ccc(NC(=O)C2CCCN(CCCc3ccccc3)C2)cc1OCC(C)C (stereo unspecified),?,68%,nt,?,-91*,nt
COc1ccc(NC(=O)c2cc(C)no2)cc1Cl,4.1µM*,3.7µM*,2%[46.1 µM],-8%,-33,6%[46.1 µM]
Cc1nc2nc(NC(=O)CC(C)C)[nH]n2c(=O)c1Cc1ccccc1,nt,nt,14%[46.1 µM],nt,1,-9%[46.1 µM]
C=CCn1c(C)cc(C(=O)CSc2nc3ccccc3o2)c1C,-52%,?,-25%,22µM*,?,13µM*
O=C(Nc1cccc([N+](=O)[O-])c1)Nc1ccc2c(c1)CCC2,-11%,61%,?,?,-103*,?
Cc1c(C(=O)N2CC3(CC(c4cccc(NC(=O)CC(c5ccccc5)c5ccccc5)c4)=NO3)C[C@@H]2C(N)=O)cc([N+](=O)[O-])cc1[N+](=O)[O-] (stereo partly specified),12µM*,?,nt,-19%,4,nt
O=C(CSc1nnnn1C1CC1)Nc1ccc(S(=O)(=O)N2CCOCC2)cc1,-14%,?,nt,3%,-20,nt
CCOc1ccc(C(=O)NCc2ccc3c(c2)CCN3C(=O)c2ccc(Cl)cc2)cc1,nt,nt,24%[46.1 µM],nt,16,nt
C#CCOCCOCCOCCNc1nc(N2CCN(C(=O)Cn3cc(CC(C)O)nn3)CC2)nc(N2CCN(C(=O)[C@H]([C@@H](C)CC)n3cc(CCCN=C(N)N)nn3)CC2)n1 (stereo partly specified),-20%,4.7µM*,1%,-14%[8.37 µM],107,4%
CC(C)(C)OC(=O)[C@H](CCCCN)NC(=O)c1nc[nH]c1C(=O)N[C@@H](CCCCN)C(=O)OC(C)(C)C,nt,nt,nt,5%,-13,nt
C=C/C(C)=C/CC1C(=C)CCC2C(C)(C(=O)O)CCCC12C (stereo unspecified),?,-6%,nt,14%,-8,nt
CCOc1ccc(NC(=O)c2ccc(NC(=O)CCS(=O)(=O)c3cccs3)cc2)cc1,nt,nt,-4%[46.1 µM],nt,3,?
C=CCOC(=O)C1=C(C)OC(N)=C(C#N)[C@H]1c1ccoc1,nt,nt,nt,nt,nt,6%
COc1cccc(CNC(=O)CCS(=O)(=O)c2cc3c4c(c2)CCN4C(=O)CC3)c1,nt,nt,23%[46.1 µM],nt,-4,nt
Cc1ccc(N(C)S(=O)(=O)c2ccc(-c3coc(C)n3)cc2)cc1,nt,nt,-24%[46.1 µM],nt,17,nt
COC(=O)c1ccc2nc(-c3ccc(OC)c(OC)c3)c(Cc3ccccc3C(F)(F)F)n2c1,nt,nt,nt,nt,-20,nt
CSc1ncnc2c1ncn2CCCNC1CCN(Cc2ccccc2)CC1,nt,nt,nt,nt,-22,nt
NC(c1ccccc1)c1csc(Nc2ccc(C(F)(F)F)cn2)n1 (stereo unspecified),nt,nt,nt,nt,44,nt
NC(=O)CC[C@H](NC(=O)c1ccc(F)cc1)C(=O)N1CCN(Cc2ccc3c(c2)OCO3)CC1,nt,nt,-12%,4%,-70*,9%
C#CC(C)(C)NS(=O)(=O)c1cc(-c2nnc(Nc3ccc(C)cc3)c3ccccc23)ccc1C,nt,nt,?,nt,-87*,?
CC1CCN(Cc2c(O)ccc3c(=O)c(Oc4ccccc4Cl)c(C(F)(F)F)oc23)CC1,nt,nt,19%[46.1 µM],nt,-17,1%[46.1 µM]

# Screens as filed in PubChem.
